# Test results from PubChem BioAssay (EPA / NIEHS).
# “And” between values parts separate entries of the source, which are not always exact repeats. Equal values may be shown once. More than one record can exist for a structure, and the calls need not agree. The source made the active and inactive calls. How the source made its calls: active means hit-call score of the fitted dose curve at least 0.9, where 1 is the maximum; inactive means score below 0.9.
# Read-out: Interferon-inducible T-cell alpha chemoattractant (ITAC), CXCL11 (gene 6373)
# Test: BSK_hDFCGF_ITAC: BioMAP Diversity Plus: hDFCGF Assay for Interferon-inducible T-cell alpha chemoattractant (ITAC) Biomarker Activity (AID 2284251)
# Details: primary human foreskin fibroblasts
# Description: BSK_hDFCGF is a cell-based, multiplexed-readout assay that uses foreskin fibroblast, a human skin primary cell, with measurements taken at 24 hours after chemical dosing in a 96-well plate.BSK_hDFCGF_ITAC is an assay component measured in the BSK_hDFCGF assay. It measures I-TAC antibody related to regulation of gene expression using ELISA technology.Data from the assay component BSK_hDFCGF_ITAC was analyzed at the endpoint, BSK_hDFCGF_ITAC, in the positive analysis fitting direction relative to DMSO as the negative control and baseline of activity. Using a type of binding reporter, gain or loss-of-signal activity can be used to understand protein changes. To generalize the intended target to other relatable targets, this assay endpoint is annotated to the 'cytokine' intended target family, where the subfamily is 'chemotactic factor'.
# The levels of cell surface (or secreted, indicated by the prefix "s") biomarker endpoints were measured by ELISA. Overt cytotoxicity to cells in confluent adherent cultures (all systems other than the BT system) was assessed by measuring total protein levels using sulforhodamine B (SRB) staining in parallel cultures at the time of biomarker measurements, indicated as SRB endpoints. For proliferation assays for adherent cell types, individual cell types are cultured at sub-confluence and relative cell numbers quantified by SRB staining at time points optimized for each system (48 h: 3C and CASM3C systems; 72 h: BT and HDF3CGF systems; 96 h: SAg system). SRB was performed by staining cells with 0.1% SRB after fixation with 10% TCA and reading wells at 560 nm.Viability and proliferation of PBMC (T cells) was quantified by Alamar Blue reduction for the SAg and BT systems. For PBMC viability (referred to as PBMC Cytotoxicity within the assay endpoint names), cells were plated (75,000/well in a 96-well plate) and then chemical samples added for 1 h before addition of activators, SEB and TSST-1 (20 ng/mL final concentration each). Cells were incubated for 90 h. Then, Alamar Blue (20 uL/well) (Invitrogen, Cat DAL1100) was added for 6 h, and the plates were read with a fluorescence microplate reader at 546/580 nm (excitation/emission). For PBMC proliferation, cells were plated and activated as above but incubated for only 16 h prior to addition of Alamar Blue. Plates were read after 6 h.
SMILES,AC50,outcome
C=CC(=O)OCC(F)(F)C(F)(F)C(F)(F)C(F)(F)COC(=O)C=C,6.61 µM (active) and 5.23 µM (active),
O=C(O)C(F)(F)C(F)(F)C(F)(F)C(F)(F)C(F)(F)C(F)(F)C(F)(F)C(F)(F)C(F)(F)C(F)(F)C(F)(F)C(F)(F)C(F)(F)F,5.22 µM (active),inactive
C=CC(=O)OCC(F)(F)C(F)(F)C(F)(F)C(F)(F)C(F)(F)C(F)(F)C(F)(F)F,,inactive
O=C(Cl)C(F)(F)C(F)(F)C(F)(F)C(F)(F)C(F)(F)C(F)(F)C(F)(F)C(F)(F)F,20.4 µM (active) and 48.2 µM (active) and 30 µM (active),
O=C(O)C(F)(OC(F)(F)C(F)(OC(F)(F)C(F)(OC(F)(F)C(F)(F)C(F)(F)F)C(F)(F)F)C(F)(F)F)C(F)(F)F (stereo not given),,inactive
FC(F)(F)C(F)(F)C(F)(F)C(F)(F)C(F)(F)C(F)(F)C(F)(F)Br,,inactive
FC(F)(F)C(F)(F)C(F)(F)N(C(F)(F)C(F)(F)C(F)(F)F)C(F)(F)C(F)(F)C(F)(F)F,,inactive
FC(F)(Br)C(F)(F)C(F)(F)C(F)(F)C(F)(F)C(F)(F)Br,,inactive
OCCCC(F)(F)C(F)(F)C(F)(F)F,,inactive
O=C(O)C(F)(F)C(F)(F)C(F)F,,inactive
FC(F)(F)C(F)(F)CNCC(F)(F)C(F)(F)F,,inactive
COC(=O)CCC(F)(F)C(F)(F)C(F)(F)C(F)(F)F,,inactive
FC(F)(F)C(F)(F)C(F)(F)CI,0.22 µM (active),inactive
NC(=O)C(F)(F)C(F)(F)C(F)(F)C(F)(F)F,,inactive
O=C(O)C(F)(OC(F)(F)C(F)(OC(F)(F)C(F)(F)C(F)(F)F)C(F)(F)F)C(F)(F)F (stereo not given),,inactive
C=CC(F)(F)C(F)(F)C(F)(F)C(F)(F)C(F)(F)C(F)(F)C(F)(F)C(F)(F)F,,inactive
OCC(F)(F)C(F)(F)C(F)(F)C(F)(F)C(F)(F)C(F)F,,inactive
CCO[Si](CCC(F)(F)C(F)(F)C(F)(F)C(F)(F)C(F)(F)C(F)(F)F)(OCC)OCC,,inactive

SMILES,AC50,outcome
FC(F)(F)C(F)(F)C(F)(F)C(F)(F)C(F)(F)C(F)(F)CC1CO1 (stereo not given),,inactive
FC(F)(F)C(F)(F)C(F)(F)C(F)(F)C(F)(F)C(F)(F)CCS,,inactive
CCCCCCOC(=O)c1ccccc1O,40.7 µM (active) and 45.2 µM (active),
O=C(O)C(F)(F)C(F)(F)C(F)(F)F,,inactive
CCCCCCCCC(F)(F)C(F)(F)C(F)(F)C(F)(F)C(F)(F)C(F)(F)F,,inactive
FC(F)(F)C(F)(F)C(F)(F)C(F)(F)CCI,,inactive
O=C(O)C=C(C(F)(F)F)C(F)(F)F,,inactive
O=C(O)C(F)(F)C(F)(F)C(F)(F)C(F)(F)C(F)(F)C(F)(F)C(F)(F)C(F)(F)C(F)(F)C(F)(F)C(F)(F)C(F)(F)F,3.49 µM (active),inactive
OCC(F)(F)C(F)(F)C(F)(F)C(F)(F)C(F)(F)C(F)(F)F,49.4 µM (active),inactive
O=S(=O)(OCC(F)F)C(F)(F)F,,inactive
Cc1ccc(S(=O)(=O)OCC(F)(F)C(F)(F)C(F)(F)C(F)(F)C(F)(F)C(F)F)cc1,,inactive
O=C(O)C(F)(F)C(F)(F)F,,inactive
C=C(C)C(=O)OCC(F)(F)C(F)(F)C(F)(F)C(F)(F)C(F)(F)C(F)(F)C(F)(F)F,,inactive
FC(F)(F)C(F)(F)C(F)(F)C(F)(F)C(F)(F)CCI,30 µM (active) and 40.9 µM (active),
O=S(=O)(OCCOC(F)(F)F)C(F)(F)F,,inactive
O=S(=O)(O)C(F)(F)C(F)(F)C(F)(F)C(F)(F)C(F)(F)C(F)(F)C(F)(F)F,,inactive
CCCCC(CC)COP(=O)(O)OCC(CC)CCCC (stereo not given),29.7 µM (active) and 20 µM (active),
CC(C)(C)C(=O)CC(=O)C(F)(F)C(F)(F)C(F)(F)F,,inactive
